ELG1 repair inh = qHTS screen for small molecules that inhibit ELG1-dependent DNA repair in human embryonic kidney (HEK293T) cells expressing luciferase-tagged ELG1; HEK293T ELG1-luciferase reporter, luminescence, 16 h; DNA damage induced by 5-fluorouridine; Potency, µM (highest dose often 46.1 µM), actives largely listed as inhibitors; 2.3% of 330,000 active; AID 504467, 2011; further: nearly all actives have a fitted effect of over 55% in size
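Reporter activity after DNA damage by 5-fluorouridine is monitored. Compound-treated cells incubate 16 hr at 37 °C, then ONE-Glo is added for 30 min before luminescence reading.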
TDP1 cell CPT = qHTS for Inhibitors of human tyrosyl-DNA phosphodiesterase 1 (TDP1): qHTS in cells in presence of CPT; chicken DT40 Tdp1-/-;hTDP1 cells + 20 nM CPT, ATP luminescence, 48 h; Potency, µM (series often up to 46.2 µM), hits mostly inhibitors; 12% of 420,000 active; AID 686979, 2013; further: nearly all actives have a fitted effect of over 55% in size
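Cell growth measured by CellTiter-Glo luminescence after a minimum 48 h, 37 C compound exposure with 20 nM CPT in Tdp1-knockout DT40 cells stably expressing hTDP1, seeded 400/well; qHTS titration format.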
HT1080 IDH1KD tx = qHTS for induction of synthetic lethality in tumor cells producing 2HG: qHTS for the HT-1080-IDH1KD cell line | Potency, µM (highest dose often 46.1 µM), hits mostly cytotoxic | 2% of 360,000 active | HT-1080 IDH1 knockdown viability, ATP luminescence, 48 h
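Cytotoxicity counter-line: IDH1KD HT-1080, 48 h, CellTiter-Glo. Curves classed by r2, magnitude and activity.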
IL1B secr inh = qHTS for Inhibitors of Inflammasome Signaling: IL-1-beta AlphaLISA Primary Screen; activity change, % at 57.5 µM; THP-1 LPS/ATP IL-1B secretion, AlphaLISA, 16 h; active compounds read low; 4.7% of 360,000 active; in the data active means activity change below about -50%; inconclusive means mostly about -30% to -49%
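THP-1 cells pretreated 1 hr with compounds (up to 57.5 uM final), then stimulated with LPS (250 ng/mL final) plus ATP (1.25 mM final); secreted IL-1B measured by AlphaLISA after 16 hr, decreased signal indicating inhibition.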
HT1080-NT tox = qHTS for induction of synthetic lethality in tumor cells producing 2HG: qHTS for the HT-1080-NT fibrosarcoma cell line; 1.6% of 360,000 active; HT-1080-NT fibrosarcoma viability, CellTiter-Glo ATP luminescence, 48 h; Potency, µM (titrated, usually from 46.1 µM), most hits filed as cytotoxic;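 further: NT is the 2HG producing partner of a matched IDH1 knockdown line; nearly all actives have a fitted effect of over 55% in size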
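A 48-hour cytotoxicity screen used HT-1080-NT cells plated 2 hours before compound delivery. ATP-based CellTiter-Glo luminescence measured viability, normalized to DMSO and no-cell controls.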
TDP1 cell noCPT = qHTS for Inhibitors of human tyrosyl-DNA phosphodiesterase 1 (TDP1): qHTS in cells in absence of CPT. DT40 Tdp1-/- hTDP1 cells, no CPT, ATP luminescence, 48 h. Potency, µM (highest dose often 46.2 µM), actives largely listed as inhibitors. 15% of 420,000 active. AID 686978, 2013; further: nearly all actives have a fitted effect of over 55% in size
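DT40 Tdp1-/-;hTDP1 cells, no CPT (DMSO vehicle only), 400 cells/well; compounds pin-transferred; ≥48 hr, 37 °C; CellTiter-Glo 30 min RT dark, luminescence read.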
Large screens that a line does not name were inactive; ! = not active in a repeat. The list is not random: actives were taken first. Their share in the collection is about 19%. Unless noted, the call rests on the fitted dose curve; in most records, active means well fitted curve in the direction sought with a large enough effect; inconclusive means small, poorly fitted or top-dose-only effect, or another doubt; inactive means no such curve, though single readings can be large; an effect the other way counts as inactive or inconclusive.

Cc1nc2c(=O)[nH]c(=S)[nH]c2[nH]c1=O	none (no result: ELG1 repair inh)
COc1ccc(NC(=O)c2ccc(-c3ccc([N+](=O)[O-])cc3)o2)cc1	TDP1 cell CPT inconclusive, TDP1 cell noCPT inconclusive
Cc1sc2c(c1C)c(=O)n(-c1ccc(Cl)cc1)c(=O)n2Cc1c(F)cccc1Cl	none (no result: ELG1 repair inh, HT1080 IDH1KD tx, IL1B secr inh, HT1080-NT tox)
COc1cc(CSc2nnnn2-c2ccc(C)cc2)cc(OC)c1OC	TDP1 cell CPT 5.8µM, IL1B secr inh -77, HT1080-NT tox inconclusive, TDP1 cell noCPT 5µM
CSc1ccccc1OCc1cc(C(=O)NCCN2CCCc3ccccc32)no1	ELG1 repair inh inconclusive, TDP1 cell CPT inconclusive, HT1080 IDH1KD tx 12µM, TDP1 cell noCPT 15µM
CC(C)(C)NC(=O)C(c1ccc(-c2ccccc2)cc1)n1c(=O)c(-c2ccccc2)nc2ccccc21 (centres undefined)	TDP1 cell CPT inconclusive, TDP1 cell noCPT inconclusive (no result: ELG1 repair inh)
Cc1cccc(C)c1NC(=O)Cn1cc(C(=O)C2CC2)c2ccccc21	none (no result: ELG1 repair inh, HT1080 IDH1KD tx, IL1B secr inh, HT1080-NT tox)
CCN(C(=O)Cn1nc(Cc2ccncc2)c2ccccc2c1=O)c1ccc(OC)cc1	TDP1 cell noCPT inconclusive (no result: ELG1 repair inh, HT1080 IDH1KD tx, IL1B secr inh, HT1080-NT tox)
CN1CCN(CC(=O)Nc2nc(-c3ccccc3)cs2)CC1	ELG1 repair inh inconclusive
COc1cccc(C(=O)Oc2ccccc2/C=C\C(=O)c2cc3ccccc3o2)c1	ELG1 repair inh inconclusive, TDP1 cell CPT 6.51µM, HT1080 IDH1KD tx 20.6µM, IL1B secr inh -94.7, HT1080-NT tox 18.4µM, TDP1 cell noCPT 4.61µM
O=C1COc2ccc(-c3csc(NCC4CCCO4)n3)cc2N1 (centres undefined)	ELG1 repair inh inconclusive, TDP1 cell CPT inconclusive
Cc1cc2oc(C(=O)Nc3c(C)n(C)n(-c4ccccc4)c3=O)cc(=O)c2cc1C	none (no result: ELG1 repair inh, HT1080 IDH1KD tx, IL1B secr inh, HT1080-NT tox)
CCN(CC)c1ccc(NC(=O)C2=CCN(S(=O)(=O)c3ccc(F)cc3)CC2)c(C)c1	TDP1 cell CPT 18µM, TDP1 cell noCPT 18µM
O=C(COc1ccc([N+](=O)[O-])cc1)Nc1nc2c(s1)CCCC2	none (no result: ELG1 repair inh, HT1080 IDH1KD tx, IL1B secr inh, HT1080-NT tox)
COC(=O)C1C(=O)c2c([nH]c(C(=O)OC3CCCC3C)c2C)CC1C (centres undefined)	ELG1 repair inh inconclusive, TDP1 cell CPT 16.4µM, TDP1 cell noCPT 13µM
CCN(C(=O)Cc1nc(-c2ccc(OC)cc2)no1)c1cccc(Cl)c1	TDP1 cell CPT inconclusive, TDP1 cell noCPT 16.4µM (no result: ELG1 repair inh, HT1080 IDH1KD tx, IL1B secr inh, HT1080-NT tox)
COc1cc(F)ccc1-c1csc(C(NC(C)=O)c2ccc(F)c(F)c2)n1 (centres undefined)	TDP1 cell CPT inconclusive, TDP1 cell noCPT inconclusive (no result: ELG1 repair inh)
CN1CCN(CCCN2c3ccccc3Sc3ccc(Cl)cc32)CC1	TDP1 cell CPT 4.61µM!, HT1080 IDH1KD tx 20.6µM!, IL1B secr inh -64.0!, HT1080-NT tox 14.6µM!, TDP1 cell noCPT 20.6µM

Bioassay records as filed in PubChem.
